Some test systems named below: NCI-H23 lung; NCI-H226 lung; NCI-H322M lung; HOP-62 NSCLC; NCI-H460 lung; HOP-92 NSCLC; NCI-H522 lung; A549/ATCC NSCLC; 786-0 renal; COLO 205 colon; DU-145 prostate; K-562 leukemia; MALME-3M melanoma; MDA-MB-231 breast; RXF 393 renal; SF-268 CNS; SF-295 CNS; SF-539 CNS; UACC-257 melanoma; M14 melanoma.
Experiment in all cases: NCI-60 one-dose screen, 48 h (100 = growth as untreated, 0 = no growth, -100 = all killed)
Common to all, as to conditions: 10 µM unless noted

Several values for one entry are separate records, joined by “and”; a condition that tells them apart may be missing. Equal values may be shown once. The panel holds about 83,000 compounds, 20% with a hit somewhere; the sample as a whole holds those more often.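 Percent growth is the endpoint: 0 to 100 indicates growth inhibition (40 means 60% inhibition), 0 means no net growth, and negative values indicate cell death.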 Unmarked numbers belong to inactive results. Activity calls are given as the source filed them. How the source made its calls: active means growth percent below 10; inactive means the rest.

As to `CCCN1C(=O)/C(=c2\sc3n(c2=O)NC2C(N=3)N(CC)C(=O)N2CC)c2ccccc21` (stereo not given), the growth is 38.8% in the experiment with NCI-H23 lung; 69.3% in the experiment with NCI-H226 lung; 55% with NCI-H322M lung; 50.8% in the experiment on HOP-62 NSCLC; 18.5% in the experiment with NCI-H460 lung; 86.2% in the experiment on HOP-92 NSCLC. For the same compound, the growth was 11.9% with NCI-H522 lung; 42% in the experiment on A549/ATCC NSCLC; 53.3% with 786-0 renal; 23% with COLO 205 colon; 33.5% in the experiment with DU-145 prostate; 13.7% with K-562 leukemia. The growth with MALME-3M melanoma was 61.8%; in the experiment on MDA-MB-231 breast, 24.4%; with RXF 393 renal, -3.07% (active); in the experiment on SF-268 CNS, 70%; with SF-295 CNS it was 39.6%; with SF-539 CNS, 1.12% (active). In addition, the growth with UACC-257 melanoma was 47.5%; in the experiment on M14 melanoma, 23.3%.

For `COc1ccc(C/C(C)=C(/c2ccc(OCCN3CCCCCC3)cc2)c2ccc(OC(=O)c3ccccc3)cc2)cc1`, the growth in the experiment on NCI-H23 lung is 109%; in the experiment with NCI-H226 lung, 110%; in the experiment with NCI-H322M lung, 102%; in the experiment on HOP-62 NSCLC, 91.3%; with NCI-H460 lung, 110%; in the experiment on HOP-92 NSCLC it was 105%. For the same compound, the growth in the experiment with NCI-H522 lung was 75.6%; with A549/ATCC NSCLC, 97.5%; in the experiment on 786-0 renal it was 96.8%; in the experiment on COLO 205 colon, 113%; in the experiment on DU-145 prostate it was 114%; in the experiment with K-562 leukemia, 89.7%. Further, the growth was 104% in the experiment on MALME-3M melanoma; 104% in the experiment with MDA-MB-231 breast; 124% in the experiment with RXF 393 renal; 106% in the experiment on SF-268 CNS; 96.1% in the experiment with SF-295 CNS; 96.8% in the experiment on SF-539 CNS. Moreover, the growth was 100% with UACC-257 melanoma and 95.3% with M14 melanoma.

With `CN1CCN(c2ccc(/C=C/C(=O)c3ccc(O)cc3)cc2)CC1`, the growth in the experiment on NCI-H23 lung is 93.9%; in the experiment on NCI-H226 lung it was 97%; with NCI-H322M lung, 101%; with HOP-62 NSCLC it was 97.7%; in the experiment on NCI-H460 lung, 101%; with HOP-92 NSCLC it was 74.8%. The growth with NCI-H522 lung is 88%; in the experiment with A549/ATCC NSCLC it was 97.7%; in the experiment with 786-0 renal it was 98.8%; in the experiment with COLO 205 colon it was 113%; with DU-145 prostate it was 93.2%; in the experiment on K-562 leukemia, 90.1%. Also, the growth was 99% in the experiment on MALME-3M melanoma; 94.8% with MDA-MB-231 breast; 95.3% with RXF 393 renal; 95.8% in the experiment with SF-268 CNS; 95.1% in the experiment on SF-295 CNS; 91.9% in the experiment on SF-539 CNS. Further, the values for the growth with UACC-257 melanoma and with M14 melanoma were 96.1% and 95.8%, respectively.

On to `Cc1ccc(C(=O)N(CCCN)[C@@H](c2nc3cc(Cl)ccc3c(=O)n2Cc2ccccc2)C(C)C)cc1`, for which the growth in the experiment on NCI-H23 lung is 8.15% (active); in the experiment on NCI-H226 lung it was 22.6%; in the experiment on NCI-H322M lung, -9.48% (active); in the experiment on HOP-62 NSCLC, -28% (active); in the experiment with NCI-H460 lung it was -72.4% (active); in the experiment on HOP-92 NSCLC, -16.3% (active). For the same compound, the growth was -45.9% (active) in the experiment on NCI-H522 lung; -40% (active) in the experiment with A549/ATCC NSCLC; -13.7% (active) in the experiment with 786-0 renal; -72.3% (active) with COLO 205 colon; 1.24% (active) in the experiment on DU-145 prostate; -30.6% (active) in the experiment with K-562 leukemia. Moreover, the growth in the experiment with MALME-3M melanoma was -79% (active); in the experiment with MDA-MB-231 breast it was -75.7% (active); with RXF 393 renal, 6.94% (active); in the experiment on SF-268 CNS, -21.8% (active); with SF-295 CNS, -60.4% (active); in the experiment on SF-539 CNS it was -75.2% (active). Further, the growth with UACC-257 melanoma was -56.6% (active); in the experiment on M14 melanoma, -65.2% (active).

In the case of `CCOC(=O)c1cnn(CC(O)CC)c1NC(=O)NCc1ccccc1C(F)(F)F` (stereo not given), the growth in the experiment on NCI-H23 lung was 92.7%; with NCI-H226 lung, 106%; in the experiment with NCI-H322M lung it was 94.5%; in the experiment with HOP-62 NSCLC, 90.8%; in the experiment with NCI-H460 lung, 110%; with HOP-92 NSCLC, 93.9%. Moreover, the growth in the experiment with NCI-H522 lung was 70.3%; in the experiment with A549/ATCC NSCLC, 94.9%; with 786-0 renal it was 96%; in the experiment with COLO 205 colon, 114%; in the experiment on DU-145 prostate, 109%; in the experiment on K-562 leukemia it was 88.5%. The growth with MALME-3M melanoma is 103%; in the experiment on MDA-MB-231 breast, 105%; in the experiment on RXF 393 renal it was 119%; in the experiment with SF-268 CNS it was 100%; with SF-295 CNS, 90.7%; in the experiment with SF-539 CNS it was 99.1%. Besides, the growth in the experiment with UACC-257 melanoma was 103%; with M14 melanoma it was 88.2%.

In the case of `Cc1nnc(NS(=O)(=O)c2ccc(N=Nc3ccc(N)nc3N)cc2)s1`, the growth in the experiment on NCI-H23 lung was 100% and 110%; in the experiment on NCI-H226 lung, 111% and 110%; with NCI-H322M lung, 114% and 92.8%; in the experiment on HOP-62 NSCLC it was 113%; in the experiment on NCI-H460 lung, 110% and 112%; in the experiment on HOP-92 NSCLC it was 95.5%. In addition, the growth in the experiment with NCI-H522 lung is 96.7%; with A549/ATCC NSCLC, 97.1% and 112%; in the experiment on 786-0 renal, 102% and 99.8%; in the experiment with COLO 205 colon, 110%; in the experiment with DU-145 prostate, 118% and 105%; in the experiment with K-562 leukemia it was 105%. Also, the growth is 110% in the experiment with MALME-3M melanoma; 95.7% and 112% in the experiment on MDA-MB-231 breast; 134% and 136% in the experiment on RXF 393 renal; 115% and 106% with SF-268 CNS; 127% and 102% with SF-295 CNS; 110% and 103% in the experiment with SF-539 CNS. In addition, the growth with UACC-257 melanoma is 105% and 117%; with M14 melanoma, 101% and 108%.

With `N#Cc1ccccc1OCC(=O)Nc1nc2c(s1)COc1ccccc1-2`, the growth in the experiment on NCI-H23 lung is 99.3%; in the experiment on NCI-H226 lung, 93.2%; in the experiment on NCI-H322M lung, 102%; in the experiment on HOP-62 NSCLC, 105%; in the experiment with NCI-H460 lung, 107%; in the experiment on HOP-92 NSCLC, 106%. In addition, the growth was 103% with NCI-H522 lung; 98.9% in the experiment with A549/ATCC NSCLC; 102% in the experiment with 786-0 renal; 105% in the experiment on COLO 205 colon; 114% in the experiment on DU-145 prostate; 104% with K-562 leukemia. The growth in the experiment with MALME-3M melanoma is 107%; with MDA-MB-231 breast, 102%; in the experiment on RXF 393 renal, 101%; in the experiment on SF-268 CNS it was 104%; in the experiment with SF-295 CNS it was 79.5%; with SF-539 CNS, 101%. The values for the growth with UACC-257 melanoma and in the experiment on M14 melanoma were 112% and 105%, respectively.

(Values after PubChem BioAssay (NCI).)
